Assay results as given in PubChem BioAssay (NCATS).
Results filed as inconclusive are left out. Active and inactive are the calls of the source. Unless noted, the call rests on the fitted dose curve; in most records, active means well fitted curve in the direction sought with a large enough effect; inconclusive means small, poorly fitted or top-dose-only effect, or another doubt; inactive means no such curve, though single readings can be large; an effect the other way counts as inactive or inconclusive.

Legend:
[1] = target: Cytochrome P450 2D6 (Homo sapiens) (UniProt P10635); assay: Cytochrome P450 family 2 subfamily D member 6 (CYP2D6) small molecule antagonists: luciferase biochemical (cell-free) qHTS assay (AID 1645840; active means well fitted curve in the direction sought with a large enough effect in the repeat runs; an effect the other way counts as inactive or inconclusive; further: nearly all actives have a fitted effect of over 55% in size; further: potency means the concentration at half of the fitted maximal effect)
Summary of the method: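 P450-Glo CYP2D6 system: proluciferin substrate converted by enzyme to luciferin, read by luminescence proportional to activity. Enzyme-substrate mix with compound 10 min at room temperature, then NADPH regeneration 1 h before detection reagent.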

[2] = target: Cytochrome P450 2C9 (Homo sapiens) (UniProt P11712); assay: Cytochrome P450 family 2 subfamily C member 9 (CYP2C9) small molecule antagonists: luciferase biochemical (cell-free) qHTS assay (AID 1645842; active means well fitted curve in the direction sought with a large enough effect in the repeat runs; an effect the other way counts as inactive or inconclusive; further: nearly all actives have a fitted effect of over 55% in size; further: potency means the concentration at half of the fitted maximal effect)
Summary of the method: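 P450-Glo CYP2C9 system: proluciferin substrate with enzyme in mix containing 0.4% BSA, 10 min at room temperature, then NADPH regeneration solution added and incubated 1 h at 37C. Detection reagent stopped reaction; luminescence read after 20 min as RLU.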

[3] = target: Rap guanine nucleotide exchange factor 3 (Homo sapiens) (UniProt O95398); assay: Confirmatory qHTS for antagonist of cAMP-regulated guanine nucleotide exchange factor 3 (EPAC1) (AID 1645880); further: nearly all actives have a fitted effect of over 55% in size; further: potency means the concentration at half of the fitted maximal effect
Summary of the method: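 Released BODIPY-GDP fluoresces less than Rap1-bound BODIPY-GDP; the signal is followed at 480/540 nm at 5-min intervals over 30 min, after 5 min at room temperature. Reactions contain 100 nM EPAC1, 250 nM RAP1B-BODIPY-GDP and 50 uM GDP; results are normalized to ATA and DMSO.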

[4] = target: Rap guanine nucleotide exchange factor 3 (Homo sapiens) (UniProt O95398); assay: Confirmatory qHTS for agonist of cAMP-regulated guanine nucleotide exchange factor 3 (EPAC1) (AID 1645881);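 further: EPAC1 catalysed release of BODIPY-GDP from Rap1B seen as fluorescence loss; 100% = effect of cAMP agonist control; nearly all actives have a fitted effect of over 75% in size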
[5] = target: Rap guanine nucleotide exchange factor 4 (Homo sapiens) (UniProt Q8WZA2); assay: Confirmatory qHTS for agonist of cAMP-regulated guanine nucleotide exchange factor 4 (EPAC2) (AID 1645884);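 further: nucleotide exchange releases bodipy-GDP from Rap1 and this lowers its fluorescence; on the % scale 0 is the no-effect control and ±100 the full control effect; nearly all actives have a fitted effect of over 65% in size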
[6] = target: Rap guanine nucleotide exchange factor 4 (Homo sapiens) (UniProt Q8WZA2); assay: Confirmatory qHTS for antagonist of cAMP-regulated guanine nucleotide exchange factor 4 (EPAC2) (AID 1645885); further: nearly all actives have a fitted effect of over 25% in size; further: potency means the concentration at half of the fitted maximal effect
[7] = target: Rap guanine nucleotide exchange factor 3 (Homo sapiens) (UniProt O95398); assay: Counterscreen qHTS for antagonist of cAMP-regulated guanine nucleotide exchange factor 3 (EPAC1) (AID 1645888); further: % of control where 0% means no effect
Summary of the method: (§1)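 Rap1B-BODIPY-GDP 250 nM + GDP 50 uM; cpds 7-pt, final 9.74 nM–152 uM (activator mode) or from 7.32 nM upwards (inhibitor mode); RT; FI 480/540 nm at 5 and 30 min, then ± cAMP, reread.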

[8] = target: Rap guanine nucleotide exchange factor 3 (Homo sapiens) (UniProt O95398); assay: Counterscreen qHTS for agonist of cAMP-regulated guanine nucleotide exchange factor 3 (EPAC1) (AID 1645889); further: % of control where 0% means no effect; nearly all actives have a fitted effect of over 40% in size
Summary of the method: as §1

[9] = target: Tumor susceptibility gene 101 protein (Homo sapiens) (UniProt Q99816); assay: qHTS Assay for Iinhibitors of HIV-1 Budding by Blocking the Interaction of PTAP/TSG101: Hit Validation (AID 651600); further: potency means the concentration at half of the fitted maximal effect; nearly all actives have a fitted effect of over 70% in size
Summary of the method: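 Measuring PTAP–Tsg101 interaction by FP: protein at 10 uM and fluorescent peptide at 50 nM (final), buffer 10 mM HEPES pH 7.5 with 0.15 M NaCl, 3 mM EDTA, 0.1 mM TCEP, 0.01% Tween 20; 20 min incubation, r.t.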

[10] = Viability counterscreen for antagonist of constitutive androstane receptor (CAR) against the NCATS DSHEA and TCM libraries (AID 1794837);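 further: compound exposure lasted 24 h before viability reading; 0% is about no effect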
Summary of the method: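 Counterscreen performed in a 1536-well qHTS format using HepG2-CYP2B6-hCAR cells; samples titrated in the presence of 48 uM CITCO, with viability measured fluorometrically (405/540 nm) after 24 h.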

[11] = Viability counterscreen for agonist of constitutive androstane receptor (CAR) against the NCATS DSHEA and TCM libraries (AID 1794838); further: 0% is about no effect
Summary of the method: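 Multiplexed counterscreen: after 24 h compound exposure with 0.75 uM PK11195, HepG2-CYP2B6-hCAR viability was quantified fluorimetrically (CellTiter-Fluor, 405/540 nm) prior to the ONE-Glo luciferase read.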

[12] = target: Nuclear receptor subfamily 1 group I member 3 (Homo sapiens) (UniProt Q14994); assay: Primary qHTS for agonist of constitutive androstane receptor (CAR) against the NCATS DSHEA and TCM libraries (AID 1794839);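 further: HepG2 cells expressing human CAR with a CYP2B6 reporter plus PK11195 antagonist; luciferase reporter luminescence read with ONE-Glo; 0% is about no effect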
Summary of the method: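 Concentration–response screen in HepG2-CYP2B6-hCAR cells under 0.75 µM PK11195; 24 h exposure; luminescent reporter signal with multiplexed fluorescent viability.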

[13] = HepG2 viability counterscreen (readout 2: ATP content) against the NCATS DSHEA and TCM libraries (AID 1794840);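 further: HepG2 cells exposed to substances for about 24 h; 0% is about no effect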
Summary of the method: (§2)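 After HepG2 cells attach for ~4 h, substances are added and incubated ~24 h at 37C, 5% CO2. GF-AFC fluorescence then CellTiter-Glo luminescence give protease and ATP readouts.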

[14] = HepG2 viability counterscreen (readout 1: protease activity) against the NCATS DSHEA and TCM libraries (AID 1794841);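 further: cells exposed to compounds for about 24 h before the protease read; 0% is about no effect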
Summary of the method: as §2

[15] = target: Cytochrome P450 3A4 (Homo sapiens) (UniProt P08684); assay: qHTS for inhibitors of CYP3A4 against the NCATS DSHEA and TCM libraries (AID 1919971);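 further: on the % scale 0 is the no-effect control and ±100 the full control effect; inhibition lowers luminescence from luciferin made by CYP3A4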
Summary of the method: (§3)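 Concentration-response screening with isoform-matched pro-luciferin substrates. The CYP reaction was initiated by NADPH regenerating solution and ran 30-45 min in darkness at room temperature.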

[16] = target: Cytochrome P450 2D6 (Homo sapiens) (UniProt P10635); assay: qHTS for inhibitors of CYP2D6 against the NCATS DSHEA and TCM libraries (AID 1919972); further: on the % scale 0 is the no-effect control and ±100 the full control effect
Summary of the method: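 CYP2D6 enzyme with pro-luciferin substrate in manufacturer buffer (typically 100 mM KPO4), preincubated 15 min RT with substances (most at 19.5 nM upward); NADPH regeneration system (1x) started 30–45 min RT reaction; P450-Glo luminescence read after 30 min; quinidine as intraplate control.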

[17] = target: Cytochrome P450 2C9 (Homo sapiens) (UniProt P11712); assay: qHTS for inhibitors of CYP2C9 against the NCATS DSHEA and TCM libraries (AID 1919973);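 further: luminogenic pro-luciferin CYP2C9 substrate turned into luciferin with NADPH regeneration; series mostly up to about 34 µM; on the % scale 0 is the no-effect control and ±100 the full control effect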
Summary of the method: as §3

[18] = target: Cytochrome P450 2C19 (Homo sapiens) (UniProt P33261); assay: qHTS for inhibitors of CYP2C19 against the NCATS DSHEA and TCM libraries (AID 1919974);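 further: luminescence from luciferin released by CYP2C19 oxidation of a pro-luciferin substrate; on the % scale 0 is the no-effect control and ±100 the full control effect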
Summary of the method: as §3

[19] = KB-3-1 P-gp reporter qHTS against the NCATS DSHEA and TCM libraries (AID 1919975); further: 0% is about no effect
Summary of the method: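 Cell viability qHTS: 500 KB-3-1 cells/well, substances in titration, ~72 h, 37C; luminescent CellTiter-Glo read.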

[20] = target: Cytochrome P450 1A2 (Homo sapiens) (UniProt P05177); assay: qHTS for inhibitors of CYPIA2 against the NCATS DSHEA and TCM libraries (AID 1919976);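 further: light from luciferin formed by CYP1A2 from a pro-luciferin substrate; series mostly up to about 37 µM; on the % scale 0 is the no-effect control and ±100 the full control effect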
Summary of the method: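 Enzyme and pro-luciferin substrate, or substrate alone as no-enzyme background, are pre-incubated with test samples for 15 min at room temperature. NADPH regeneration system (1x final) initiates a 30-45 min dark reaction; luciferase detection reagent follows before luminescence reading.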

[21] = qHTS Counterscreen for compound interference against the NCATS DSHEA and TCM libraries (AID 1919978); settings: firefly luciferase detection reagent interference, luminescence;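 further: compounds preincubated with 1 µM D-luciferin or buffer before detection reagent; % of control where 0% means no effect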
Summary of the method: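 Interference check: test samples were incubated with D-luciferin (final 1 uM) or buffer only for 15 min, room temperature, in a qHTS titration up to 39.8 uM, then developed with detection reagent and read by luminescence.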

[22] = Dual reporter qHTS for agonist of Pregnane X Receptor (hPXR) against the NCATS DSHEA and TCM libraries: Fluorescence readout (AID 1920058); further: 0% is about no effect
Summary of the method: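 Cells were plated at 2000 per well and allowed to attach for 5 h. Test substances were pinned in and incubated roughly 24 h. CellTiter-Fluor was then added and fluorescence measured after 1 h.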

[23] = target: Nuclear receptor subfamily 1 group I member 2 (Homo sapiens) (UniProt O75469); assay: Dual reporter qHTS for agonist of Pregnane X Receptor (hPXR) against the NCATS DSHEA and TCM libraries: Luminescence readout (AID 1920059); further: 0% is about no effect
Summary of the method: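 Luminescent PXR reporter read (ONE-Glo) after a CellTiter-Fluor viability read, following 24 h, 37C treatment of HepG2 cells stably carrying hPXR-Luc.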

[24] = target: Nuclear receptor subfamily 1 group I member 2 (Homo sapiens) (UniProt O75469); assay: Dual reporter qHTS for antagonist of Pregnane X Receptor (hPXR) against the NCATS DSHEA and TCM libraries: Luminescence Readout (AID 1920060);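 further: HepG2 cells carrying hPXR luciferase reporter stimulated with rifampicin at 2 µM; 0% is about no effect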
Summary of the method: (§4)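 Antagonist mode: rifampicin 2 uM final co-added with compounds to hPXR-LucHepG2 cells for 24 h at 37C. Viability by CellTiter-Fluor, Ex/Em 405/540 nm, 1 h; reporter by ONE-Glo luminescence.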

[25] = Dual reporter qHTS for antagonist of Pregnane X Receptor (hPXR) against the NCATS DSHEA and TCM libraries: Fluorescence Readout (AID 1920061); further: 0% is about no effect
Summary of the method: as §4

[26] = target: Glutathione peroxidase 1 (Homo sapiens) (UniProt P07203); assay: Primary qHTS Assay for Inhibitors of Recombinant Selenoprotein Glutathione Peroxidase 1 (GPX1) (AID 1845191); further: nearly all actives have a fitted effect of over 65% in size
Summary of the method: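 NADPH consumption tracked by fluorescence at 340/450 nm between t=0 and t=15 min, room temperature. Final mix: 10 nM GPX1, 100 nM glutathione reductase, 1 mM GSH, 0.5 mM NADPH, 0.5 mM cumene hydroperoxide, 0.01% BSA; 30 min compound–enzyme preincubation.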

[27] = target: Phospholipid hydroperoxide glutathione peroxidase GPX4 (Homo sapiens) (UniProt P36969); assay: Primary qHTS Assay for Inhibitors of Recombinant Selenoprotein Glutathione Peroxidase 4 (GPX4) (AID 1845192); further: nearly all actives have a fitted effect of over 65% in size
Summary of the method: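 NADPH consumption followed by fluorescence at 340/450 nm, t=0 and after 15 min at room temperature. Reaction started with cumene hydroperoxide (0.5 mM final) after 30 min compound–GPX4 preincubation; final 200 nM GPX4, 100 nM GR, 1 mM GSH, 0.5 mM NADPH.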

Chain of Cytochrome P450 3A4 (Homo sapiens) (P08684 whole entry, looked up, canonical isoform): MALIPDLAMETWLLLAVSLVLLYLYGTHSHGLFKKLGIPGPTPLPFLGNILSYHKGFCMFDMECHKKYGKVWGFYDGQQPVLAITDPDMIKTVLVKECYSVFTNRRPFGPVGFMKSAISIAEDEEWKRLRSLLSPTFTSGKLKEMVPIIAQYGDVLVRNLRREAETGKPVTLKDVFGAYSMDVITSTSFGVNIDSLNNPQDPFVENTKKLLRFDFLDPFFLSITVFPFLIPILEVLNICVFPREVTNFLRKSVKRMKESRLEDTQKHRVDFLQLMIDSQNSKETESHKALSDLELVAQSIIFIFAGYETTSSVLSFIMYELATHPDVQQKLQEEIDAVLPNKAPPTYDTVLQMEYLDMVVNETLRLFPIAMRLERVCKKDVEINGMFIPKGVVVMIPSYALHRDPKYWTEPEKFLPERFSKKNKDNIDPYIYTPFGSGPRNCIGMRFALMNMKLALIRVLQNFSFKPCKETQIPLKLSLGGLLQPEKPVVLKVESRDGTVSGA
Chain of Cytochrome P450 2C19 (Homo sapiens) (P33261 whole entry, looked up): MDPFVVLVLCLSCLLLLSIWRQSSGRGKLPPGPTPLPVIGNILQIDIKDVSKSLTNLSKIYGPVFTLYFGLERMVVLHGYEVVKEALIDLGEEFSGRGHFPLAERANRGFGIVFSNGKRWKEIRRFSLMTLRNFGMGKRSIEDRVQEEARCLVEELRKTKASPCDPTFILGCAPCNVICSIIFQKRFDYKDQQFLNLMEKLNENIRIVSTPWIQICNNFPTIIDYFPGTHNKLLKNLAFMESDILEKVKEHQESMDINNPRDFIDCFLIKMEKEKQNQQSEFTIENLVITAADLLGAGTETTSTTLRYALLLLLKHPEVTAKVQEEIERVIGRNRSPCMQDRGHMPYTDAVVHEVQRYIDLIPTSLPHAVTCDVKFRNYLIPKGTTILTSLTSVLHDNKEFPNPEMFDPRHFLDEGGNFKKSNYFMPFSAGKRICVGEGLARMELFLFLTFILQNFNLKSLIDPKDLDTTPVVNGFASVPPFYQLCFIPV
Chain of Cytochrome P450 2C9 (Homo sapiens) (P11712 whole entry, looked up): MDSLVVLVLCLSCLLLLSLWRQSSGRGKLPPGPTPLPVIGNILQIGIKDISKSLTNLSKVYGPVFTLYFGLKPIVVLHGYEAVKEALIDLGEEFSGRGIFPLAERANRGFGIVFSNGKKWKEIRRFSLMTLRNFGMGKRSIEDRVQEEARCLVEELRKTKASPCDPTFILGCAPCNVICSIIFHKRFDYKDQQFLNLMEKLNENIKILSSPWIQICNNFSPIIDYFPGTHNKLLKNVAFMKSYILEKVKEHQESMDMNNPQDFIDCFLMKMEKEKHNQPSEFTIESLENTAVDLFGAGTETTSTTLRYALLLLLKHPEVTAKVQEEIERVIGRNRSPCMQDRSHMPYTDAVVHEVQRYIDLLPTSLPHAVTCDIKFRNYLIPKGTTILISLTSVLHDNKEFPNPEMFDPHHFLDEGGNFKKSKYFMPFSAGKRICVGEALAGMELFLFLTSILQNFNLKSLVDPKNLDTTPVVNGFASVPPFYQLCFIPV
Chain of Cytochrome P450 1A2 (Homo sapiens) (P05177 whole entry, looked up): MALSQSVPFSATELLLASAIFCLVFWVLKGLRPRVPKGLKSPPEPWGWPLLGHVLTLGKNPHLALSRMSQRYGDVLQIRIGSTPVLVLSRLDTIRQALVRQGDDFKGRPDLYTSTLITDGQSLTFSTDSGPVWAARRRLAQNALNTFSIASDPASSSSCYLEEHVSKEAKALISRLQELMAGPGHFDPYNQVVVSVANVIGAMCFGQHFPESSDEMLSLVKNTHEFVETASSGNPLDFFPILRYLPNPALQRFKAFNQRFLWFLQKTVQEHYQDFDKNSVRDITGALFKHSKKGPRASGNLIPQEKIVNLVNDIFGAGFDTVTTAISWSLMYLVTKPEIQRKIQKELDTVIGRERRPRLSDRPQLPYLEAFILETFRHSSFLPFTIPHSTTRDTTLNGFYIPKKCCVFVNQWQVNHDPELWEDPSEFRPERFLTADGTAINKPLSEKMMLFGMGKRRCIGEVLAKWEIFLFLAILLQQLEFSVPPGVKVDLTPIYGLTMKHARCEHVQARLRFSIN
Chain of Rap guanine nucleotide exchange factor 4 (Homo sapiens) (Q8WZA2 whole entry, looked up): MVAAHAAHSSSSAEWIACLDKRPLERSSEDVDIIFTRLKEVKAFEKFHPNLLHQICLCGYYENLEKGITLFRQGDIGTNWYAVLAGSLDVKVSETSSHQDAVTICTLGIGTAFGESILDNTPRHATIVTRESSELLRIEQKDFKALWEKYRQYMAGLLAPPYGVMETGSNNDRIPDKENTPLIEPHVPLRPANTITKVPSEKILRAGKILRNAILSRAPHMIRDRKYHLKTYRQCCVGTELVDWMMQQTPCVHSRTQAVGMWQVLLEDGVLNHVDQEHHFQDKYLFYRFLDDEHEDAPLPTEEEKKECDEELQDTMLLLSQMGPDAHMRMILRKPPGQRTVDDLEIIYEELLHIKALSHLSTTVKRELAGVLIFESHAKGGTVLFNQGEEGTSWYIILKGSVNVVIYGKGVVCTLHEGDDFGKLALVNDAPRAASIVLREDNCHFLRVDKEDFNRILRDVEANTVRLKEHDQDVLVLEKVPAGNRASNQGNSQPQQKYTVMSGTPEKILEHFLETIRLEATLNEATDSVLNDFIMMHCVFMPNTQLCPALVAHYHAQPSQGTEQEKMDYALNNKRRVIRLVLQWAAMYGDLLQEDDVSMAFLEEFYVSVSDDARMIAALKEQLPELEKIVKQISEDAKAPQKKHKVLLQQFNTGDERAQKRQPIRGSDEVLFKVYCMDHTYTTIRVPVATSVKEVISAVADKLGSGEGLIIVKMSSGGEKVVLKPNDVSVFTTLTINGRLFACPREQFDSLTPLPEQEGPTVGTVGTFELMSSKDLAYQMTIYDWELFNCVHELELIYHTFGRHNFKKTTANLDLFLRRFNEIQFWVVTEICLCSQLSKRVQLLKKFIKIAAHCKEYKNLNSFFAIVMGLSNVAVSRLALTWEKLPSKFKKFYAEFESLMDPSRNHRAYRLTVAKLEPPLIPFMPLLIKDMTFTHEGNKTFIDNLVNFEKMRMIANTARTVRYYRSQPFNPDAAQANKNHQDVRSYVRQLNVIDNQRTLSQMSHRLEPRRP
Chain of Rap guanine nucleotide exchange factor 3 (Homo sapiens) (O95398 whole entry, looked up): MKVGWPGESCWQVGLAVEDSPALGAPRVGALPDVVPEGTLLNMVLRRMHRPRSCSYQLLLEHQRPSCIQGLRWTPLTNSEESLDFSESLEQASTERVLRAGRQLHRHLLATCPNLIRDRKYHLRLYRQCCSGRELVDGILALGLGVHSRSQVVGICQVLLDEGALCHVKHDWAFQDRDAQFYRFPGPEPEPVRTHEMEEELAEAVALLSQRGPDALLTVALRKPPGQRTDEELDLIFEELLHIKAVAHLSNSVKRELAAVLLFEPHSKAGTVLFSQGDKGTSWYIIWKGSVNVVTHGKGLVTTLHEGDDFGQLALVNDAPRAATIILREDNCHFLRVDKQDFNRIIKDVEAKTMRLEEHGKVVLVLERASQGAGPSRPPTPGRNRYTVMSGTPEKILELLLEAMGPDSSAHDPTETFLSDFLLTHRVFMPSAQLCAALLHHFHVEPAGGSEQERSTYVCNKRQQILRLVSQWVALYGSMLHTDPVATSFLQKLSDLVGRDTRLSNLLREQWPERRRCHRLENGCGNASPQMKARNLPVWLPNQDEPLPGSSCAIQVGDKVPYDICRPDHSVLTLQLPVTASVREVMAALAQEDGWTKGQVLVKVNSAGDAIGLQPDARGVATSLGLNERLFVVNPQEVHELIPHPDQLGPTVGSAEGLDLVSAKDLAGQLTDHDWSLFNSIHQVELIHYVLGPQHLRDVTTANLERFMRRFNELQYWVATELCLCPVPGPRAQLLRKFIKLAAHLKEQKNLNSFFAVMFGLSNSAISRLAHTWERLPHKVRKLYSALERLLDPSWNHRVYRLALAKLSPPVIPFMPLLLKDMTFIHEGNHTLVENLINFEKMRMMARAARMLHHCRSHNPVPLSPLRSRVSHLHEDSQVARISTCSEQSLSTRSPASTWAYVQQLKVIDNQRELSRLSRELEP
Chain of Cytochrome P450 2D6 (Homo sapiens) (P10635 whole entry, looked up): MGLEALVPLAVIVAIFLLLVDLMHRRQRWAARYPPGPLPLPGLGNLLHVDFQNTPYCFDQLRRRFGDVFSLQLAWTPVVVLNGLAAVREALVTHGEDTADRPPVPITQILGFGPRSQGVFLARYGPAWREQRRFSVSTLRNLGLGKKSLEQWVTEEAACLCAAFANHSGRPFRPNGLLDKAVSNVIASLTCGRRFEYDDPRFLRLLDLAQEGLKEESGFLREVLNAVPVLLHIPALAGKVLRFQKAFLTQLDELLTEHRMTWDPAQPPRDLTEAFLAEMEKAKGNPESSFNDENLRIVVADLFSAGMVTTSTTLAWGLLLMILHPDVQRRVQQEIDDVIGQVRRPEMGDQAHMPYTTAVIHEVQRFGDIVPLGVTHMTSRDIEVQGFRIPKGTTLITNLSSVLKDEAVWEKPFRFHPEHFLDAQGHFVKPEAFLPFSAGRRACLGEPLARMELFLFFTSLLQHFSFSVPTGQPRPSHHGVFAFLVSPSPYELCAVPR
Chain of Nuclear receptor subfamily 1 group I member 2 (Homo sapiens) (O75469 whole entry, looked up): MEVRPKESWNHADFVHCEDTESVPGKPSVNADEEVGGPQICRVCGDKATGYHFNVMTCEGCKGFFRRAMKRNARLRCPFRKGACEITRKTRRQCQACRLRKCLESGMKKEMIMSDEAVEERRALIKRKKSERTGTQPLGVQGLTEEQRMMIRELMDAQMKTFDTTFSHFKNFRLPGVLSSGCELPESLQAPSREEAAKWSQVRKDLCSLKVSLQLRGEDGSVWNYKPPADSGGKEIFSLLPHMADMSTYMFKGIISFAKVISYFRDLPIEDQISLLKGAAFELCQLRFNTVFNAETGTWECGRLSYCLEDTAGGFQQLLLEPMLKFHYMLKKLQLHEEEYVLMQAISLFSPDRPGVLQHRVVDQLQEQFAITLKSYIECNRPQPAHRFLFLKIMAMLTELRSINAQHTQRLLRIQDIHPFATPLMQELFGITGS

Cc1cc(OCCCSc2nc(-c3ccc(C(C)(C)C)cc3)nc3cc(=O)[nH]n23)ccc1Cl
inactive: Potency [1] | Potency [4] | Potency [5] | outcome [6] inactive [at 12.7 µM] | Potency [7] | Potency [8]
active: Potency [2] 15.1 µM | Potency [3] 67.5 µM

COc1ccccc1Cn1cc(C(=O)c2ccc(Cl)cc2)c(=O)c2cc3c(cc21)OCCO3
active: Potency [1] 2.68 µM | Potency [2] 2.68 µM

Cc1noc(/C=C/c2cccs2)c1S(=O)(=O)N1CCC(C(=O)NCc2ccc(Cl)cc2)CC1
active: Potency [1] 2.39 µM | Potency [2] 0.213 µM

Cc1cccc(C)c1NC(=O)Cn1cc(C(=O)c2ccco2)c2ccccc21
active: Potency [1] 9.52 µM | Potency [2] 3.79 µM

N#Cc1ccccc1Cn1nnc2c(=O)[nH]c(C3CCCN(S(=O)(=O)c4ccc(F)cc4)C3)nc21 (stereo unspecified)
active: Potency [1] 0.849 µM | Potency [2] 1.69 µM

Cc1ccc2c(c1)-c1c(c(C(=O)N3CCN(c4cc(C)ccc4C)CC3)nn1C)CS2
active: Potency [9] 18.3 µM | Potency [2] 2.39 µM | Potency [6] 3.79 µM
inactive: Potency [1] | Potency [3] | Potency [4] | Potency [5] | Potency [7] | Potency [8]

COc1ccc(CN(C2CCCCC2)[S+](C)(=O)[O-])cc1OC
active: Potency [2] 6.74 µM
inactive: Potency [1]

C=Cc1ccc(Cn2c(SCC(=O)N3CCN(c4ccc(F)cc4)CC3)nc3ccccc32)cc1
inactive: Potency [1]
active: Potency [2] 3.38 µM

CCC(/C=C/[C@@H](C)[C@H]1CCC2C3CC=C4C[C@@H](O)CC[C@]4(C)C3CC[C@@]21C)C(C)C (stereo partly specified)
inactive: Potency [1] | Potency [2] | outcome [10] | outcome [11] | outcome [12] | outcome [13] | outcome [14] | outcome [15] | outcome [16] | outcome [17] | outcome [18] | outcome [19] | outcome [20] | max response [21] 3.05% | outcome [22] | outcome [23] | outcome [24] | outcome [25]

Cc1cccc(Cn2c(SCc3ccc(C(=O)N4CCC(C)CC4)cc3)nc3ccncc32)c1
active: Potency [1] 4.77 µM | Potency [2] 4.77 µM

CC(C)(C)c1ccc(-c2nc(SCCCOc3ccccc3)n3[nH]c(=O)cc3n2)cc1
active: Potency [2] 10.7 µM | Potency [3] 60.1 µM
inactive: Potency [1] | Potency [4] | Potency [5] | Potency [6] | Potency [7] | Potency [8]

C=C(C)[C@H]1CC=C(C)CC1
inactive: Potency [1] | Potency [2] | outcome [10] | outcome [11] | outcome [12] | outcome [13] | outcome [14] | outcome [15] | outcome [16] | outcome [17] | outcome [18] | outcome [19] | outcome [20] | max response [21] -0.263% | outcome [22] | outcome [23] | outcome [24] | outcome [25]

Cc1oc(-c2cccc(Cl)c2)nc1Cn1c(SCc2ccccc2F)nc2ccncc21
active: Potency [1] 4.77 µM | Potency [2] 7.56 µM

CN1C(=O)NC(Cc2c[nH]c3c(Cl)cccc23)C1=O (stereo unspecified)
inactive: Potency [1]
active: Potency [2] 13.5 µM

OCC=Cc1ccccc1
active: Potency [2] 19 µM
inactive: Potency [1] | outcome [13] | outcome [14] | Potency [26] | Potency [27] | outcome [15] | outcome [16] | outcome [17] | outcome [18] | outcome [19] | outcome [20] | max response [21] 2.25% | outcome [22] | outcome [23] | outcome [24] | outcome [25]

Oc1c(C(c2ccccc2)N2CCN(c3cccc(Cl)c3)CC2)sc2nc(-c3ccco3)nn12 (stereo unspecified)
active: Potency [1] 13.5 µM | Potency [2] 5.35 µM
inactive: Potency [4] | Potency [5] | outcome [6] inactive [at 12.7 µM]
